Assay outcomes deposited in PubChem BioAssay by several laboratories.
This is a sample that favours compounds with a hit; in the whole collection about 27% have one here.
CYP2C9 inhib – inhibitors of human CYP2C9; P11712; CYP2C9 Supersomes, luciferin-H conversion, luminescence; inhibition, % at 5 µM; hit rate 20% among 96,000; AID 777;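 active = blocking of liver enzyme CYP2C9 beyond about 50% at 5 µM, limit read from the data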
sEH act – increases human soluble epoxide hydrolase activity; purified human sEH enzymatic activity, activator screen; hit rate 0.04% among 91,000; activation, % at 2 µM; in the data active = activation above about 37%
CYP2C19 activ – activators of human cytochrome P450 2C19; P33261; recombinant CYP2C19, luciferin-H EGE luminescence; stronger effect = higher value; 0 = fully inhibited enzyme, 1 = untreated enzyme; activation factor at 5 µM; 96,000 tested, under 10 active;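 active = activation factor of at least 2 at 5 µM in the primary screen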;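 also: 0 = wells with 2.5 mM tranylcypromine and 1 = vehicle-only wells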
Target sequence (P33261 whole entry, looked up): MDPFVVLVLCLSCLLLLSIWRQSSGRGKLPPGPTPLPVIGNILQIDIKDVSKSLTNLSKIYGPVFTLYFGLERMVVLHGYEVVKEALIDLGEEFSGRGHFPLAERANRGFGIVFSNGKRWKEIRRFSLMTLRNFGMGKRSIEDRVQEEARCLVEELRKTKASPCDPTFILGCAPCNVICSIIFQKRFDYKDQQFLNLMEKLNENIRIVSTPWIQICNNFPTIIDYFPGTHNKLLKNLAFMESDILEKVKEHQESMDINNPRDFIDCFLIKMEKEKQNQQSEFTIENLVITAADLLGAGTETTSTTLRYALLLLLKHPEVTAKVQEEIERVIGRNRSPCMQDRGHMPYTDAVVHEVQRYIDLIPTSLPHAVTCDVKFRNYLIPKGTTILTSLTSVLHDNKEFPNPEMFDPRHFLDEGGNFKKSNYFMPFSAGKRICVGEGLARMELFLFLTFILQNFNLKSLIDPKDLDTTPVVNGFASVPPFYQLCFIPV
sEH inh – blocks human soluble epoxide hydrolase activity; P34913; recombinant human sEH enzymatic activity assay; inhibition, % at 2 µM; AID 707; hit rate 0.34% among 91,000; in the data active = inhibition above about 80%
CYP2C9 act – increases human cytochrome P450 2C9 activity. P11712. recombinant CYP2C9, luciferin-H conversion, luminescence; stronger effect = higher value; factor 1 = untreated enzyme, 0 = blocked. activation factor at 5 µM. hit rate 1.4% among 96,000;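 active = activation factor of 2 or more for CYP2C9 at a 5 µM dose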;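 also: 0 = sulfaphenazole-blocked wells and 1 = vehicle-only wells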
CYP2C19 inh – human CYP2C19 inhibition; CYP2C19 Supersomes, luciferin-H EGE luminescence, 30 min; P33261; hit rate 21% among 96,000; AID 778; inhibition, % at 5 µM;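 active = CYP2C19 inhibition above a set limit at 5 µM in the primary screen, cut at about 50% in these data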;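 also: plate controls were negative control wells for no effect and 2.5 mM tranylcypromine positive control for full effect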
* marks the source's active call; other numbers are inactive results; / = not tested or not shown.

SMILES | CYP2C9 inhib | sEH act | CYP2C19 activ | sEH inh | CYP2C9 act | CYP2C19 inh
COc1ccccc1NC(=O)C(=O)NNC(=O)c1ccco1 | -11 | 1 | 1 | 2 | 1.1 | -4
Clc1ccc(CSc2nnnn2-c2ccc3c(c2)OCO3)c(Cl)c1 | 88* | -1 | 0.1 | 3 | 0.1 | 89*
O=C(CSc1nnc(-c2c[nH]c3ccccc23)o1)N(Cc1ccccc1)c1ccc(F)cc1 | / | 7 | / | -6 | / | /
FC(F)(F)C(F)(F)C(F)(F)c1nnc2ccc(N3CCOCC3)nn12 | 76* | -10 | 0.2 | 12 | 0.2 | 76*
COc1ccc(N2CC(C(=O)NCCCN3CCOCC3)CC2=O)cc1 (configuration not stated) | 13 | -2 | 1 | 1 | 0.9 | 1
Cc1ccc(C(=O)c2c(C)oc3c2C(=O)C(=O)c2ccccc2-3)cc1 | 56* | -8 | 0.4 | 9 | 0.4 | 63*
COc1ccccc1S(=O)(=O)Cc1ccc(C(=O)N2CCCC2)o1 | -16 | 13 | 0.9 | -11 | 1.2 | 6
CCc1ccc(-n2c(O)cnc2Nc2nc(C)cc(C)n2)cc1 | 17 | 2 | 0.9 | 2 | 0.8 | 8
CC(=O)c1cccc(NC(=O)NC2CCCCC2)c1 | 2 | -69 | 0.9 | 69 | 1 | 7
COc1ccc2[nH]c3nc(SC(C)C)nnc3c2c1 | 24 | 12 | 0.9 | -9 | 0.8 | 8
COc1ccc(OC)c(S(=O)(=O)N2CCC(C(=O)N3CCc4ccccc4C3)CC2)c1 | -8 | -2 | 0.2 | 0 | 1.1 | 78*
COc1ccc(NC(=O)CN(c2ccc(C)cc2)S(=O)(=O)c2c(C)nn(C)c2C)cc1OC | 9 | / | 1 | / | 0.9 | -3
CCNC(=O)c1ccc(-n2nc(C(F)(F)F)c3c2CCCC3)cc1 | -146 | 11 | 0.8 | -10 | 2.5* | 20
O=C(Nc1ccccc1)c1ccc(F)c(S(=O)(=O)N2CCOCC2)c1 | 56* | / | 0.4 | / | 0.4 | 57*
CCOc1ccccc1NC(=O)CSc1nc2cccnc2n1C | 18 | 1 | 0.3 | 0 | 0.8 | 66*
O=C(NCCc1csc(-c2ccccc2)n1)c1ccc(Br)o1 | 61* | / | 0 | / | 0.4 | 100*
Cc1ccc(N(C)C(=O)N2CCN(S(=O)(=O)c3ccc(C)c(C)c3)CC2)cc1 | 78* | 18 | 0 | -19 | 0.2 | 98*
CC1CCCN(C(=O)c2cc(F)c(F)cc2Cl)C1 (configuration not stated) | -12 | -6 | 1 | 11 | 1.1 | 2
CC(NC(=O)CSc1nnc(-c2cccc(S(=O)(=O)N3CCCCC3)c2)o1)C12CC3CC(CC(C3)C1)C2 (configuration not stated) | 91* | -93 | 0.3 | 93* | 0.1 | 68*
O=C(Nc1cnn(Cc2ccc(Cl)cc2Cl)c1)c1cc(-c2cccs2)on1 | 1 | / | 1 | / | 1 | 3
CC(/C=C/c1ccccc1)=N\NC(=O)c1ccncc1 | 49 | -12 | 0.6 | 10 | 0.5 | 40
Cc1ccc(NCCC(=O)c2ccc(Br)cc2)cc1 | 16 | 7 | 0.2 | -6 | 0.8 | 79*
COC(=O)c1cc2sc(Cl)cc2n1CC(=O)Nc1ccc(OC)c(OC)c1OC | 9 | / | 0.7 | / | 0.9 | 27
Cn1nc(C(=O)NCc2ccc(F)cc2)c2ccccc2c1=O | / | -5 | / | 6 | / | /
CSc1nnc(Nc2ccccc2C)s1 | 26 | -12 | 0.3 | 13 | 0.7 | 68*
SMILES | CYP2C9 inhib | sEH act | CYP2C19 activ | sEH inh | CYP2C9 act | CYP2C19 inh
O=C(O)c1cn(C2CC2)c2cc(N3CCOCC3)c(F)cc2c1=O | / | -2 | / | 7 | / | /
C=CCOC(=O)/C(=C\c1ccc(OC)cc1)NC(=O)c1ccco1 | 29 | 2 | 0.4 | 1 | 0.7 | 55*
O=C1C=C(Nc2ccccc2O)c2ccccc2C1=O | 12 | 1 | 0.6 | -1 | 0.9 | 42
Cc1nc(NCCCn2ccnc2)c2ccccc2n1 | 41 | / | 0.7 | / | 0.6 | 32
COc1ccc(NC(=S)NCCCn2ccnc2)cc1 | / | -17 | / | 16 | / | /
O=C1CCC([N+](=O)[O-])C(c2ccc(Cl)cc2Cl)N1 (configuration not stated) | -11 | 16 | 1 | -19 | 1.1 | -1
COC(=O)COc1ccc(Oc2cc(C)nc(SC)n2)nn1 | -4 | 4 | 1 | -1 | 1 | -1
COC(=O)C1=C(C)OC(N)=C(C#N)C1c1c(C)nn(-c2ccccc2)c1Cl (configuration not stated) | 96* | -4 | 0 | 5 | 0 | 97*
COc1ccc(Cl)cc1NC(=O)C/C(C)=N/NC(=O)CC#N | -72 | -31 | 1.2 | 32 | 1.7 | -16
O=C(CCCC(=O)OCC(F)(F)C(F)F)Nc1ccc(NC(=O)CCCC(=O)OCC(F)(F)C(F)F)cc1 | 18 | -5 | 0.9 | 4 | 0.8 | 6
CCOC(=O)c1cnc2ccc(OC)cc2c1Nc1ccc2c(c1)OCCO2 | 96* | 9 | 0.5 | -8 | 0 | 46
CC(C)C(=O)Nc1ncc2c(n1)CC(c1cccs1)CC2=O (configuration not stated) | / | -22 | / | 22 | / | /
COc1ccc(S(=O)(=O)Nc2cc(C(=O)NC(C)C)ccc2N2CCOCC2)cc1 | 58* | -10 | 0.5 | 7 | 0.4 | 54*
COc1ccc2nc(NC(=O)CNS(=O)(=O)c3cccs3)sc2c1 | 7 | -1 | 0.4 | 1 | 0.9 | 64*
CCCc1[nH]nc2c1C(c1ccc(OC(=O)N3CCOCC3)c(OC)c1)C(C#N)=C(N)O2 (configuration not stated) | 4 | -3 | 1 | 4 | 1 | 2
CCOC(=O)C(NC(=O)CC)(N1CCc2ccccc2C1)C(F)(F)F (configuration not stated) | 56* | -11 | 0.8 | 14 | 0.4 | 22
Cc1ccc(NC2=NC3(CCCCC3)N=C(N)N2)c(C)c1 | 1 | 1 | 0.9 | -3 | 1 | 5
Cc1cc(-c2nnc(-c3ccccc3)c(-c3ccccc3)n2)c(C)o1 | 71* | / | 0.8 | / | 0.3 | 24
COc1ccc(OCc2ccc(C(=O)NN)cc2)cc1 | 69* | -12 | 0.1 | 13 | 0.3 | 92*
COc1ccc(OC)c(C2CC(=O)c3c([nH]c(C(=O)OC(C)C)c3C)C2)c1 (configuration not stated) | 58* | -4 | 0.5 | 7 | 0.4 | 46
CN1CC(=O)N/C1=N\C(=O)Nc1ccc2c(c1)N(C)C(=O)CS2 | 33 | 8 | 0.9 | -6 | 0.7 | 6
COc1cccc(-c2nn(-c3ccccc3)cc2C(=O)O)c1 | 15 | 10 | 0.9 | -11 | 0.8 | 7
Cc1noc(C)c1C(=O)OCC(=O)c1ccc[nH]1 | 85* | 16 | 0.5 | -18 | 0.2 | 48
